PubChem BioAssay (NCI)
About 83,000 compounds went through this panel and 20% of them were active in at least one assay; those are over-represented in the sample as a whole.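 Compound tested at a single concentration for 48 hours in 96-well plates; a percent growth value below 10 was scored as active.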 A number with no mark means an inactive call. Calls of active or inactive are those of the source.

Test system: HL-60(TB) leukemia
Test: NCI-60 one-dose screen, 48 h (100 = growth as untreated, 0 = no growth, -100 = all killed)
Conditions: 10 µM unless noted

Row | Compound | growth
1 | NC(=O)c1cccc(-c2ccc(S(=O)(=O)Nc3ccc4c(c3)N(C(=O)C3CC3)CCC4)cc2)c1 | 1.43% (active)
2 | Cc1c(Cl)cccc1NC(=O)c1sc2nc3c(cc2c1N)COCC3 | 2.35% (active)
3 | O=S1(=O)CCC(N(/N=C/c2ccco2)c2ccccc2)C1 (centres undefined) | 100%
4 | CCOC(=O)C/C(=C\c1ccccc1)C(C)=O | 98.5%
5 | O=C(CNc1nnc(-c2ccc(Cl)cc2)o1)Nc1ccc(-c2nc3ccccc3s2)cc1 | 93.7%
6 | CC(C)=CC(=O)N[C@@H]1CC2CCC3C(CC[C@@]4(C)C3CC[C@@H]4C(C)N(C)C)[C@@]2(C)C[C@@H]1O (some centres undefined) | -63.8% (active)
7 | Cc1nc(S(=O)(=O)c2ccccc2)c(S(=O)(=O)Cc2ccc([N+](=O)[O-])cc2)o1 | 89.9%
8 | O=C(/C=C/c1ccc([N+](=O)[O-])cc1)c1cccc(Nc2nc(Nc3ccccc3)nc(Nc3ccccc3)n2)c1 | 85.1%
9 | COc1cc2oc(-c3cccc(NC(=O)Nc4ccc5c(c4)OCO5)c3)cc(=O)c2c(OC)c1OC | 56.8%
10 | CCc1c2c(nc3ccc(OCc4ccc(B(O)O)cc4)cc13)-c1cc3c(c(=O)n1C2)COC(=O)[C@]3(O)CC | -40.8% (active)
11 | O=C1NCN(c2ccccc2)C12CCN(CCCC(c1ccc(F)cc1)c1ccc(F)cc1)CC2 | 32.6%
12 | CNC(=O)c1cc(Oc2ccc3nc(NC(=O)Nc4ccc(Cl)c(Cl)c4)sc3c2)ccn1 | 78.8%
13 | O=C1C(Cl)=C(N=Nc2c(Cl)c(O)c3ccccc3c2O)C(=O)c2ccccc21 | 90.7%
14 | N=C(N)c1ccc(-c2ccc(-c3ccc(Cl)cc3Cl)o2)nc1 | -26.7% (active)
15 | CC(C)NCC(O)COc1ccc(CC(N)=O)cc1 (centres undefined) | 101%
16 | O/N=C/c1cccs1 | 95.3%
17 | CCOC(=O)c1c(C)[nH]c(CO)c1C | 97.1%
18 | C[C@H](CCC[C@H](C)OS(=O)(=O)c1ccccc1)OS(=O)(=O)c1ccccc1 | 119%
19 | CC(=O)Nc1nc(C)c(C(=O)N/N=C/c2cccn2C)s1 | 112%
20 | O=C(O)CCCl | 107%

Row | Compound | growth
21 | COc1cc(/C(=C2/O[C@@H]([C@H]3COC(C)(C)O3)[C@H]3OC(C)(C)O[C@@H]23)c2ccc3c(c2)OCO3)cc(OC)c1OC | 86.1%
22 | c1ccc(-c2cn(-c3ccccc3)c(-c3ccccc3)n2)cc1 | 40.3%
23 | CCOc1cc(N)ccc1C(=O)NCCCN(CC)CC | 70.2%
24 | O=C1C(Cl)C(c2ccccc2Cl)N1n1cnnc1 (centres undefined) | 109%
25 | Cn1ccnc1C(=O)/C=C/c1ccc(C(=O)Nc2c(F)c(F)c(F)c(F)c2F)cc1 | -22.4% (active)
26 | CNCCCn1c2c(c3ccc([N+](=O)[O-])cc3c1=O)C(=O)c1cc(OC)cnc1-2 | -32.3% (active)
27 | CCOC(=O)/C(=C/c1c(-c2ccccc2)[nH]c2ccccc12)C(=O)c1ccc(Cl)cc1 | -10.6% (active)
28 | Cc1nn(-c2ccccc2)c2c1oc(=O)c1cc(Cl)ccc12 | 84.3%
29 | COc1ccc(-c2n/c(=C\c3c(O)[nH]c4ccccc34)cc3c2=Nc2ccccc2-3)cc1 | -19.1% (active)
30 | COc1ccc(-c2ccc(NC(=O)Nc3ccc(Cl)c(C(F)(F)F)c3)c(C)n2)cc1 | 32.3%
31 | COc1ccc(C(=O)c2ccccc2CN2C(=O)c3ccccc3C2=O)cc1 | 103%
32 | CC(C)(C)c1cc(C[P+](c2ccc(Cl)cc2)(c2ccc(Cl)cc2)c2ccc(Cl)cc2)cc(C(C)(C)C)c1O | 3.1% (active)
33 | COc1ccc(OC)c(N(CCN2C(=O)c3ccccc3C2=O)C(=O)CCl)c1 | -63.3% (active)
34 | O=C(CCc1nc(-c2cccc(Cl)c2)no1)Nc1ccccn1 | 102%
35 | CC(=O)N1N=C(c2ccc(C)cc2)CC1c1ccc(Oc2ccc(Br)cc2)cc1 (centres undefined) | 94%
36 | O=C(Nc1ccc(Br)cc1F)c1cc(I)ccc1O | -33.3% (active)
37 | Nc1c(C(=O)Nc2cccc(Cl)c2)sc2nc3c(cc12)CCCC3 | 78.8%
38 | c1ccc2sc(SSN3CC4CCC(CC4)C3)nc2c1 | 89.3%
39 | COc1ccc2c(c1OC)C(=O)O[C@H]2[C@H]1c2c(cc3c(c2OC)OCO3)CCN1C | 31.9%
